# From PubChem BioAssay
# In the library only some 21% were active in any assay of this set; here they are far more common.
# Pf growth 48h: P. falciparum growth inhibition at 48 hours (one generation); P. falciparum luciferase growth in erythrocytes, 48 h; Potency, µM (series often up to 28.7 µM), for the others: top-dose activity change, negative = inhibition, usual class: inhibitors; 310,000 tested, 5.9% active; active = well fitted inhibition curve with a large enough effect; inconclusive = small, poorly fitted or top-dose-only effect, or another doubt; inactive = no such curve, though single readings can be large or run the other way; note: potency is the fitted concentration of half-maximal effect; % is set by controls: 0 for no effect and ±100 for the full control effect
#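 In quantitative HTS format, infected erythrocytes bearing luciferase-reporter parasites were treated for a single generation at 37 C. Luminescence after adding detection reagent served as the growth measure.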
# Pf growth 96h: P. falciparum growth inhibition at 96 hours; P. falciparum luciferase reporter growth, 96 h; Potency, µM (series often up to 28.7 µM), for the others: top-dose activity change, negative = inhibition, actives largely listed as inhibitors; 320,000 tested, 6.9% active; AID 504834; active = well fitted inhibition curve with a large enough effect; inconclusive = small, poorly fitted or top-dose-only effect, or another doubt; inactive = no such curve, though single readings can be large or run the other way; note: potency is the fitted concentration of half-maximal effect; % is set by controls: 0 for no effect and ±100 for the full control effect
#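 P. falciparum expressing integrated firefly luciferase, in erythrocytes at 2% hematocrit, 0.05% parasitemia, incubated with compounds 96 h at 37 C, 5% CO2. Growth inhibition read as loss of luminescence; two-generation exposure targets delayed-death apicoplast inhibitors.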
# NS1 inh: inhibitors of influenza NS1 protein function. Potency, µM (top dose mostly 46.1 µM), without a hit: at the top dose activity, positive = more growth. 270,000 tested, 0.4% active; note: potency is the fitted concentration of half-maximal effect; actives are rising curves; nearly all actives have a fitted effect of over 50% in size
#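 OD600 was taken as the measure of yeast growth restored by compound in an NS1-expressing S. cerevisiae strain. Cells had been washed out of glucose medium and diluted 1:100 into galactose -URA medium, pH 6.0.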
# SARS PLP yeast: inhibitors of SARS-CoV papain-like protease in yeast | S. cerevisiae expressing SARS-CoV PLpro, growth rescue | 330,000 tested, 0.19% active | AID 485353 | Potency, µM (top dose mostly 32.9 µM), inactives show at the highest dose activity, positive = growth rescue, hits mostly activators; note: potency is the fitted concentration of half-maximal effect; 0% is about no effect; nearly all actives have a fitted effect of over 55% in size
# Cycloheximide cs: affects cycloheximide protein synthesis inhibition readout, counter-screen; cell reporter, cycloheximide protein synthesis inhibition counterscreen; max response, %; 300,000 tested, 12% active; AID 2314; in the data active = max response mostly above about 13%, no sharp cut-off; inactive = mostly below about 14%; note: read at 38.3 µM for the half of the compounds with a filed dose; 0% is about no effect
# Shiga inhibitor: inhibitors of Shiga toxin in Vero cells; inhibition, % at 38.7 µM; 290,000 tested, 9.2% active; Vero cells, Shiga toxin protein synthesis inhibition reporter; in the data active = inhibition mostly above about 28%, no sharp cut-off; inactive = mostly below about 43%; note: 0% is about no effect
# * marks the source's active call; other numbers are inactive results; u = inconclusive; x = no result shown; ! = a repeat was not active; [ ] = dose if it differs, or a comment. Unless noted, calls come from the whole dose curve.
SMILES,Pf growth 48h,Pf growth 96h,NS1 inh,SARS PLP yeast,Cycloheximide cs,Shiga inhibitor
CC(C)c1ccc2nc(NC(=O)C3CC3)sc2c1,109%,264%,-100%,-31%,52*,70*
O=C(Nc1ccc(Br)cc1)N1CCCCCC1,70%,0%,17%,u,55*,98*
CCC1CCC2(CC1)NC(=O)N(CC(=O)Nc1cccc(S(=O)(=O)N(C)c3ccccc3)c1)C2=O (stereo not given),u,u,x,-4%,x,x
Cn1c(N)c(C(=O)COC(=O)/C=C/c2cccc(Br)c2)c(=O)n(C)c1=O,13µM*,-112%,x,-5%,x,x
O=C(Nc1ccc2c(c1)CN(Cc1ccccc1O)CC2)C1CCCO1 (stereo not given),u,3.3µM*,-17%,-1%,-3,-1
CC1(C)C(O)=C(c2nc3ccccc3[nH]2)C(=N)N1c1ccccc1,u,8.3µM*,7%,-1%,-2,-13
O=C(O)c1cccc(NC(=O)c2cccc(S(=O)(=O)N3CCCCC3)c2)c1,240%,u,u,-3%,-3,5
C=C(C)n1c(=O)n(Cc2ccccc2C)c2ccccc21,0%[0.00184 µM],-6%,-15%,u,7,38
COc1ccc(Nc2nnc(SCc3cc([N+](=O)[O-])cc4c3OCOC4)s2)cc1,-16%,x,4%,2%,5,-15
CN([C@@H](Cc1ccc(OS(=O)(=O)c2cccc3cnccc23)cc1)C(=O)N1CCN(c2ccccc2)CC1)S(=O)(=O)c1cccc2cnccc12,0.93µM*,1µM*,u,4%,-1,-2
Cc1cc(NC(=O)C2CC(=O)OC2c2ccccc2)no1 (stereo not given),39%,34%,-1%,3%,3,7
Cc1ccccc1OC(C)C(=O)Nc1ccc2c(c1)OCCO2 (stereo not given),-17%,43%,-47%,-2%,34*,21
COc1ccc(C(=O)C[n+]2ccc3ccccc3c2C)cc1,u,u,-4%,-2%,45*,94*
Cc1ccc(S(=O)(=O)N2CCC(C(=O)OC(C)C(=O)N(C)c3ccccc3)CC2)cc1C (stereo not given),u,u,x,-12%,x,x
Cc1ccc2c(CN3C(=O)NC(C)(c4ccc5c(c4)OCO5)C3=O)cc(=O)oc2c1 (stereo not given),4.1µM*,u,4%,5%,5,19
Cn1c(SCC(=O)NNC(=O)Nc2ccccc2)nnc1-c1ccccc1,5%,9%,-2%,-2%,-2,-8
S=C(NCc1ccco1)Nc1cc(Cl)c(Cl)cc1Cl,12%,-19%,-20%,17%,9,20
O=C(COC(=O)Cn1nnc2ccccc21)NC1CCCC1,12%,-5%,-2%,-1%,-4,4
COc1ccc(-c2oc3ncnc(NCCCN4CCOCC4)c3c2-c2ccc(OC)cc2)cc1,5.2µM*,82%,-46%,4%,2,-4
O=C(c1cnccn1)N1CCN(C/C=C/c2ccccc2)CC1,5%,u,-20%,-1%,-3,-10
Cc1ccc(/C=C2/C(=O)NC(=O)N(C)C2=O)cc1,7%,-21%,u,2%,-2,13
CCOCCCNC(=O)CCCOc1ccccc1,28%,4.7µM*,-6%,11%,-1,-3
CC1(c2ccccc2)CC(C)(C)N2C(=O)C(=O)c3cccc1c32 (stereo not given),12µM*,26%,-39%,-6%,-2,1
CCC(CO)NC1=CC(=O)CCC1 (stereo not given),9%,24%,x,0%,-1,20
COc1cc(OC)cc(C(=O)NC(c2ccccc2)c2ccccc2)c1,u,12µM*,9%,u,-1,-19
SMILES,Pf growth 48h,Pf growth 96h,NS1 inh,SARS PLP yeast,Cycloheximide cs,Shiga inhibitor
COC(=O)C1=C(C(=O)OC)[C@@H]2N(C)c3ccccc3[C@@]23C[C@@H](C(=O)OC)N(C(=O)c2ccc(Br)cc2)C3=N1,21%,69%,-10%,-1%,-7,-5
CC(=O)N1CCOc2ccc(S(=O)(=O)NCCc3ccccc3)cc21,10%,u,0%,1%,12,-1
COc1ccc(C2c3ccc(O)cc3Oc3ncn(CCN4CCOCC4)c(=N)c32)cc1OC (stereo not given),u,u,2%,1%,-1,-9
COc1ccccc1CNC(=O)Cc1csc(NC(=O)Nc2ccccc2OC)n1,u,13µM*,x,-2%,x,x
COc1ccc(-c2ccc(-c3noc(-c4cccc(OC)c4)n3)c(OC)n2)cc1,29%,u,-5%,12%,-2,-17
CN(c1nc(-c2ccccc2)cs1)C1CCS(=O)(=O)C1 (stereo not given),35%,-5%,-5%,-2%,20*,61*
CC(=O)Nc1nn(C)c2nc3cc(C)ccc3cc12,7%,40%,-49%,-5%,-8,-3
C=CCOc1cc(OC)c(OC)c(OC)c1,17%,-1%,-2%,0%,-1,-2
O=[N+]([O-])c1ccc(N2CCN(C(=S)NCc3ccc(Cl)cc3)CC2)cc1,u,2%,u,-1%,0,0
Cc1ccc(SCC(=O)OCn2nnc3ccccc3c2=O)cc1C,20%,7%,0%,-29%,-2,20
COc1ccc(N2CCN(C(=O)c3ccc4c(c3)[nH]c(=S)n3c5ccccc5nc43)CC2)cc1,-12%,13%,x,-1%,-1,17
CCOc1ccc(NC(=O)NC(C)CC)cc1 (stereo not given),24%,9.3µM*,x,13%,40*,42*
CCn1c(=O)c(=O)[nH]c2cc(C(=O)N3CCN(c4ccccc4F)CC3)ccc21,1%,u,-8%,4%,-2,-24
ClCCN1CCN(c2ccnc3cc(Cl)ccc23)CC1,0.83µM*,0.83µM*,u,3%,-2,-1
CC1(C)OC(=O)C(=CNNc2c(Cl)cc(Cl)cc2Cl)C(=O)O1,39%,16%,4%,0%,-3,-4
CCOC(=O)c1ccc(NC(=O)N2CCN(C(=O)c3ccco3)CC2)cc1,u,u,-1%,0%,-4,-5
COc1cc(/C=C/C(=O)OCc2csc(CC(=O)Nc3ccc(C)cc3)n2)ccc1OCC#N,u,13µM*,x,2%,x,x
COc1cc2cc(C(c3nnnn3C3CCCC3)N3CCc4ccccc43)c(=O)[nH]c2cc1OC (stereo not given),u,9.3µM*,5%,3%,-4,16
COc1ccc(CNC(=S)Nc2ccccc2)cc1,u,13µM*,u,23%,7,21
CCNC(=S)N1CCN(c2ccc([N+](=O)[O-])cc2)CC1,12µM*,6.6µM*,-14%,-3%,-1,-14
Cc1ccc(NC(=O)c2ccc(OC(=O)C(C)Oc3ccc(Cl)cc3C)cc2)cc1 (stereo not given),66%,u,14%,0%,43*,61*
CCn1nnc2cc(C(=O)NCCc3ccccc3F)ccc21,201%,-10%,-1%,0%,19,58*
